{"source": "the supplement of paper PMC6607015", "note": "Where a name gives a salt, the structure may show the parent alone."}
{"test_system": "A431", "test": "whole-cell filipin (free cholesterol) integrated intensity, Z-score; higher = more cholesterol staining", "conditions": "compound concentration in added solution (µM; 5 µl added to 20 µl cells): 10; 18 h", "method_in_brief": "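Each value is a Z-score normalised in AcuityXpress from per-cell integrated LBPA or filipin intensity, taken over the whole cell or within LBPA endosomes. Duplicate 384-well imaging plates held 5 µl of 10 µM compound solution, onto which 3,500 HeLa MZ or A431 cells in 20 µl were seeded per well. After 18 h the cells were fixed in 4% PFA, stained with 6C4 anti-LBPA antibody, filipin, propidium iodide and CellTracker green, imaged four times per well at 20× and segmented in MetaXpress.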"}
{"molecule": "C[N+]1(C)[C@@H]2CC[C@H]1C[C@@H](OC(=O)C(CO)c1ccccc1)C2", "note": "(stereo partly drawn) [Methylatropine nitrate]", "whole-cell filipin (z-score)": -0.241}
{"molecule": "COc1ccc(C(=O)N2CCCC2=O)cc1", "note": "[Aniracetam]", "whole-cell filipin (z-score)": -0.904}
{"molecule": "CC(C)c1c(CN(C)C(C)Cc2ccccc2)n(C)n(-c2ccccc2)c1=O", "note": "(stereo not drawn) [Famprofazone]", "whole-cell filipin (z-score)": -0.228}
{"molecule": "CC(=O)OCC1=C(C(=O)O)N2C(=O)[C@@H](N)[C@H]2SC1", "note": "[Cephalosporanic acid, 7-amino]", "whole-cell filipin (z-score)": -0.806}
{"molecule": "O=P1(N(CCCl)CCCl)NCCCO1", "note": "(stereo not drawn) [Cyclophosphamide]", "whole-cell filipin (z-score)": 0.399}
{"molecule": "C#CCN(C)[C@H](C)Cc1ccccc1", "note": "[Selegiline hydrochloride]", "whole-cell filipin (z-score)": -0.708}
{"molecule": "CC(=O)[C@H]1CC[C@H]2[C@@H]3CC[C@H]4C[C@H](O)CC[C@]4(C)[C@H]3C(=O)C[C@]12C", "note": "[Alfaxalone]", "whole-cell filipin (z-score)": 0.358}
{"molecule": "Cc1cc(C(C#N)c2ccc(Cl)cc2)c(Cl)cc1NC(=O)c1cc(I)cc(I)c1O", "note": "(stereo not drawn) [Closantel]", "whole-cell filipin (z-score)": -0.93}
{"molecule": "C[C@]12C[C@H]3S[C@H]3C[C@@H]1CC[C@@H]1[C@@H]2CC[C@]2(C)[C@@H](O)CC[C@@H]12", "note": "[Epitiostanol]", "whole-cell filipin (z-score)": 0.372}
{"molecule": "C=CCC1(CC(C)C)C(=O)NC(=O)NC1=O", "note": "[Butalbital]", "whole-cell filipin (z-score)": -0.608}
{"molecule": "O=C([O-])c1ccccc1-c1c2cc(Br)c(=O)cc-2oc2[c]([Hg+])c([O-])c(Br)cc12.[Na+].[Na+].[OH-]", "note": "[Merbromin]", "whole-cell filipin (z-score)": -0.246}
{"molecule": "C#C[C@]1(O)CC[C@H]2[C@@H]3CCC4=CC(=O)CCC4=C3C=C[C@@]21CC", "note": "[Gestrinone]", "whole-cell filipin (z-score)": 0.15}
{"molecule": "CNC(C)(C)Cc1ccccc1", "note": "[Mephentermine hemisulfate]", "whole-cell filipin (z-score)": -0.48}
